The list is not random: actives were taken first. Their share in the collection is about 3.2%.
Sm TGR block – qHTS Assay for the Inhibitors of Schistosoma Mansoni Peroxiredoxins | purified TGR, DTNB reduction, TNB absorbance 405 nm | Potency, µM (doses to about 114 µM), usual class: inhibitors | 3% of 360,000 active | AID 485364, 2010; note: nearly all actives have a fitted effect of over 60% in size
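Kinetic colorimetric format: TGR-catalysed, NADPH-driven DTNB reduction monitored via TNB absorbance. Enzyme dispensed at 20 nM; compound exposure 15 min at room temperature before reaction start.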
AmpC detergent – qHTS Inhibitors of AmpC Beta-Lactamase (assay with detergent); AmpC hydrolysis of nitrocefin, absorbance 480 nm, 0.01% Triton; Potency, µM (titrated, usually from 114 µM), most hits filed as inhibitors; 0.041% of 370,000 active; AID 485294, 2010; note: nearly all actives have a fitted effect of over 25% in size
Target sequence (P00811 whole entry, looked up): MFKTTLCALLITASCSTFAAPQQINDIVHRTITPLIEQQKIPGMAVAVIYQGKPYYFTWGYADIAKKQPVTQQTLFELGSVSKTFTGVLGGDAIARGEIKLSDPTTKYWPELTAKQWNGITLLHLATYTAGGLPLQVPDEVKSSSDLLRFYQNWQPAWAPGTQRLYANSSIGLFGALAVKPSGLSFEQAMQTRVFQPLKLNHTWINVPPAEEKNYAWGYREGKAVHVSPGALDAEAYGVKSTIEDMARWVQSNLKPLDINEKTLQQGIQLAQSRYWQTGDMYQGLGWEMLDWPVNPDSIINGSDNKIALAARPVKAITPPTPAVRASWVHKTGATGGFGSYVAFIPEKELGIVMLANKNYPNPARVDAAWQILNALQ
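AmpC (5.3 nM in the dispensed reagent) in 20 mM phosphate pH 7.0 with 0.01% (detergent screen) or 0.0001% Triton X-100 was preincubated with compounds for 15 min at room temperature. Nitrocefin was then added from an 800 uM solution, and hydrolysis was followed at 480 nm.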
RE007 growth inh – qHTS Assay for Inhibitors of the HIV-1 protein Vpr. S. pombe RE007 Vpr strain, BacTiter-Glo ATP luminescence, 24 h. Potency, µM (top dose mostly 92.2 µM), usual class: inhibitors. 0.21% of 360,000 active; active = well fitted falling curve with a large enough effect; inconclusive = small, poorly fitted or top-dose-only effect; inactive = no such curve, though single readings can be large or run the other way; note: nearly all actives have a fitted effect of over 50% in size
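Fission yeast strain RE007, carrying one chromosomally integrated HIV-1 vpr copy, was seeded at OD 0.01 in PMG+AL medium with 23 nL pinned compound. After 24 h at 30 °C and 99% humidity, viability was read by BacTiter-Glo luminescence.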
AMA1-RON2 inh – qHTS for Inhibitors of AMA1-RON; Towards Development of Antimalarial Drug Lead: Primary Screen | AID 720542, 2013 | 0.2% of 360,000 active | Plasmodium falciparum AMA1 (3D7) - RON2 peptide interaction | Potency, µM (highest dose often 58.2 µM), most hits filed as inhibitors | AlphaScreen AMA1-biotinylated RON2 peptide binding; note: nearly all actives have a fitted effect of over 45% in size
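AMA1 (3D7) with his tag at 25 nM final met compounds first, then biotinylated RON2 peptide at 25 nM; detection used donor plus acceptor beads, 10 µg/mL apiece, read by AlphaScreen after 30 min at room temperature.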
AmpC no deterg – qHTS Inhibitors of AmpC Beta-Lactamase (assay without detergent); 0.52% of 330,000 active; Potency, µM (top dose mostly 57.1 µM), hits mostly inhibitors; AmpC nitrocefin hydrolysis, absorbance 480 nm, 0.0001% Triton; P00811; note: nearly all actives have a fitted effect of over 20% in size
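AmpC (5.3 nM in the dispensed reagent) in 20 mM phosphate pH 7.0 with 0.01% (detergent screen) or 0.0001% Triton X-100 was preincubated with compounds for 15 min at room temperature. Nitrocefin was then added from an 800 uM solution, and hydrolysis was followed at 480 nm.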
Each line names hits and unclear results; the compound was inactive in the other large screens. Unless noted, calls come from the whole dose curve; as a rule, active = well fitted curve in the direction sought with a large enough effect; inconclusive = small, poorly fitted or top-dose-only effect, or another doubt; inactive = no such curve, though single readings can be large; an effect the other way counts as inactive or inconclusive.

O=C1NC(=S)NC(=O)C1=Cc1ccc(Br)s1	Sm TGR block 20µM, AMA1-RON2 inh inconclusive
FC(F)(F)c1cnc(NNC(=S)Nc2cccnc2)c(Cl)c1	none
CCCOc1cccc(-c2cc(C(=O)NN)c3ccccc3n2)c1	AmpC no deterg 10µM
Cc1ccnc(NC(c2ccccc2O)c2oc(CO)cc(=O)c2O)c1 (stereo not given)	Sm TGR block 1.8µM
CCOCCCN1C(=O)c2[nH]nc(-c3ccccc3O)c2C1c1ccc(CC)cc1 (stereo not given)	none (no result: RE007 growth inh, AMA1-RON2 inh, AmpC no deterg)
N#Cc1ccc(/C=C/C(=O)O)cc1	none
N#Cc1ccc(/C=C/C(=O)c2cccnc2)cc1	Sm TGR block 28µM, RE007 growth inh 45µM
O=C1CC(Nc2ccc(N3CCOCC3)cc2)C(=O)N1c1ccccc1F (stereo not given)	Sm TGR block 39.8µM, AmpC detergent inconclusive
Cc1ccc(CNC(=O)c2cc3sc(Cl)cc3n2C)cc1	none (no result: RE007 growth inh, AMA1-RON2 inh, AmpC no deterg)
O=[N+]([O-])c1ccc(C(c2ccc([N+](=O)[O-])cc2)c2ccc([N+](=O)[O-])cc2)cc1	AMA1-RON2 inh inconclusive (no result: Sm TGR block, AmpC detergent, AmpC no deterg)
O=C(CCSc1nc(-c2ccco2)cc(C(F)(F)F)n1)N1CCN(c2ccccn2)CC1	Sm TGR block inconclusive
COc1ccc(CCC(=O)Nc2cc(Cl)ccc2N2CCN(C)CC2)cc1	none
CC(C)CC(NC(=O)C(Cc1ccc(OCc2ccccc2)cc1)NC(=O)OC(C)(C)C)C(N)=O (stereo not given)	AmpC no deterg 7.08µM
S=C(Nc1ccc(Oc2ccccc2)cc1)Nc1cccnc1	Sm TGR block inconclusive, AmpC detergent inconclusive
COc1ccc(C(c2oc(CO)cc(=O)c2O)c2oc(CO)cc(=O)c2O)cc1OC	Sm TGR block inconclusive
Cc1cccc(N2CCN(c3ncnc4c3nc3n4CCCCC3)CC2C)c1 (stereo not given)	none (no result: RE007 growth inh, AMA1-RON2 inh, AmpC no deterg)
COc1ccc(C(=O)NC(=S)NCc2ccco2)cc1	Sm TGR block 7.08µM
Cc1ccc(CN2CCNC(=O)C2CC(=O)N(C)C2CCOCC2)cc1 (stereo not given)	Sm TGR block 44.7µM
Cc1ccsc1C1NC(=O)c2c(sc3c2CCCC3)N1 (stereo not given)	Sm TGR block 35.5µM, RE007 growth inh inconclusive
C#CCOCCOCCOCCNc1nc(N2CCN(C(=O)CCCCCCCCCCNC(=O)[C@H]([C@@H](C)CC)n3cc(CCCCCN)nn3)CC2)nc(N2CCN(C(=O)CCCCCCCCCCNC(=O)[C@H](CCCCN)n3cc(CCCC(=O)O)nn3)CC2)n1	none
Cc1ccc2c(c1)-c1c(cnn1CC(=O)NC(C)CCc1ccco1)CO2 (stereo not given)	Sm TGR block inconclusive, AmpC detergent inconclusive
Cc1nc(S(=O)(=O)c2cccc(Cl)c2)nc2c1CCC2	Sm TGR block inconclusive, AmpC detergent inconclusive
O=C(/C=C/c1ccccc1Cl)NNC(=O)c1ccncc1	none
CCc1c(C(C)S(=O)(=O)c2ccccc2)[nH]c(=O)n1CC (stereo not given)	Sm TGR block 1µM
Fc1ccc(NC(=S)Nc2ccc(Cl)cc2Cl)cc1	Sm TGR block 25µM
COc1ccccc1OCC#CCN1CCOCC1	Sm TGR block 11.2µM
CCn1nc(-c2ccccc2)c(-c2ccccc2)c(C(=O)OCCOC)c1=O	none (no result: RE007 growth inh, AMA1-RON2 inh, AmpC no deterg)
COc1ccc(NC(=S)Nc2cc(C)[nH]n2)cc1Cl	Sm TGR block inconclusive
COC(=O)C1=C(C(=O)OC)C2OC1c1cc3ccccc3cc12	RE007 growth inh 35µM (no result: Sm TGR block, AmpC detergent, AmpC no deterg)
CCOc1ccccc1NC(=O)CCS(=O)(=O)c1ccc(OC)cc1	none
COCC(C)OC(=O)/C(C#N)=C\c1coc2ccc(C)cc2c1=O (stereo not given)	Sm TGR block 17.8µM
O=C(CCN1C(=O)C2CCCCC2C1=O)N1CCN(S(=O)(=O)c2cccc(F)c2)CC1 (stereo not given)	Sm TGR block 56.2µM
COc1ccc(NC2CC(=O)N(C(C)C)C2=O)cc1 (stereo not given)	Sm TGR block 7.94µM, AmpC detergent inconclusive
CCOC(=O)C1Nc2ccc(C(=O)O)cc2C2C=CCC12 (stereo not given)	Sm TGR block inconclusive, AmpC detergent inconclusive, AMA1-RON2 inh inconclusive
O=C(O)c1ccc(NC2=C(n3nnc4ccccc43)C(=O)c3ccccc3C2=O)cc1	Sm TGR block 7.08µM
[O-][n+]1onc2c1CCC(=N/O)/C2=N\Nc1ccccc1	Sm TGR block 17.8µM (no result: RE007 growth inh, AMA1-RON2 inh)
COC(=O)CCCC1=CC2=C(c3ccccc3)C(=O)C(C)(OC(=O)C3CCCC3)C(=O)C2=CN1CCCCO (stereo not given)	none
O=c1cc(CO)oc(C(Nc2ccccn2)c2ccc(F)cc2)c1O (stereo not given)	Sm TGR block 2.5µM
CCOC(=O)c1ccc(Nc2c(-c3ccc(O)cc3)nc3nc[nH]n23)cc1	none (no result: RE007 growth inh, AMA1-RON2 inh, AmpC no deterg)
CCCN1CCc2cc(O)cc3c2[C@H]1Cc1ccc(O)c(O)c1-3	AMA1-RON2 inh inconclusive (no result: Sm TGR block, AmpC detergent, AmpC no deterg)
COCCCNC(=O)C1CCN(Cc2cc3ccccc3n2Cc2cccc(C)c2)CC1	none (no result: RE007 growth inh, AMA1-RON2 inh, AmpC no deterg)
O=C1NC(c2ccccn2)Nc2sc3c(c21)CCC3 (stereo not given)	Sm TGR block 31.6µM, RE007 growth inh inconclusive
COc1cc(C#Cc2c(-c3ccccc3)n(C)c3ccccc23)cc(OC)c1	Sm TGR block 7.94µM
CCN(CC)C(=O)c1ccc2c(c1)C1C=CCC1C(C(=O)O)N2 (stereo not given)	Sm TGR block 0.447µM, AMA1-RON2 inh 12.6µM (no result: RE007 growth inh)
CCN(CC)c1ccc(/C=C/C(=O)c2cccnc2)cc1	none
CCc1ccc(NC(=O)c2cc(S(=O)(=O)N3CCCCCC3)ccc2F)cc1	none (no result: RE007 growth inh, AMA1-RON2 inh, AmpC no deterg)
CCCCn1c(=O)n(-c2ccc(Br)cc2F)c(=O)c2c3c(sc21)CN(C(C)=O)CC3	none (no result: RE007 growth inh, AMA1-RON2 inh, AmpC no deterg)
Cc1ccccc1CNC(=O)Cn1cc2c(n1)-c1c(oc(C(=O)N3CCCC3)c1C)CC2	Sm TGR block inconclusive (no result: RE007 growth inh, AMA1-RON2 inh, AmpC no deterg)
Oc1ccc(Cl)cc1C=Nc1ccc(Br)cc1	none
O=C(NCc1ccco1)C1OCCc2ccccc21 (stereo not given)	Sm TGR block 22.4µM
CN(C)c1ccc(C(c2ccc(N(C)C)cc2)c2ccc([N+](=O)[O-])cc2)cc1	AMA1-RON2 inh 8.91µM
CC(S(=O)(=O)c1ccccc1)S(=O)(=O)c1ccccc1	none (no result: Sm TGR block, AmpC detergent, AmpC no deterg)

High-throughput results from PubChem.
